From PubChem BioAssay (NCATS)
Records with an inconclusive call do not appear. Active and inactive are the calls of the source. Calls come from the whole dose curve; as a rule, active = well fitted cell-killing curve with a large enough effect; inconclusive = small, poorly fitted or top-dose-only effect, or effect the other way; inactive = no such curve, though single readings can be large or run the other way.

Assay: Viability qHTS for spleen associated tyrosine kinase inhibitor (SYKi) naive MV4-11 cells (AID 1963823); note: nearly all actives have a fitted effect of over 40% in size
Settings: MV4-11 AML viability, CellTiter-Glo luminescence, 72 h; series mostly up to 45 µM; viability (% of control): at the top concentration
In short: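 Compounds were dispensed acoustically onto plates, MV4-11 cells (SYKi-naive) added at 500 per well, and plates incubated 72 hr at 37 C. CellTiter-Glo was added and luminescence measured after 10 min.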
Potency is the fitted concentration of half-maximal effect.

Compound | viability (% of control) | Potency
CC(CO[C@@H]1O[C@H](COC(=O)/C=C/c2ccc(O)c(O)c2)[C@@H](O)[C@H](O)[C@H]1O)C1(O)COC(=O)C1 (stereo partly drawn) | 71% [at 17.3 µM] (inactive) | –
CC(C)C[C@H](NC(=O)CNC(=O)OCc1ccccc1)C(=O)N[C@@H](Cc1ccccc1)C(=O)CCl | – | 18.4 µM (active)
CN(C)C(=O)COC(=O)c1cc(-c2ccc(C3CCNCC3)cc2)c2ccc(-c3ccc(C(F)(F)F)cc3)cc2c1 | – | 4.61 µM (active)
COC(=O)Cn1nc(-c2cccc(OC)c2)c2ccccc21 | 85.2% (inactive) | –
C[C@@H]1O[C@@H](OC[C@H]2O[C@@H](OCC3CCC4CC3C4(C)C)[C@H](O)[C@@H](O)[C@@H]2O)[C@H](O)[C@H](O)[C@H]1O (stereo partly drawn) | 67.2% [at 17.3 µM] (inactive) | –
C=CC(C)(C)c1[nH]c2ccccc2c1C1=C(O)C(=O)C(c2c[nH]c3c(CC=C(C)C)cccc23)=C(O)C1=O | – | 18.4 µM (active)
CC(C)=CCC[C@](C)(O[C@@H]1O[C@H](CO[C@@H]2O[C@@H](CO)[C@H](O)[C@H]2O[C@@H]2OC[C@@H](O)[C@H](O)[C@H]2O)[C@@H](O)[C@H](O)[C@H]1O)[C@H]1CC[C@]2(C)[C@@H]1[C@H](O)CC1[C@@]3(C)CC[C@H](O[C@@H]4O[C@H](CO)[C@@H](O)[C@H](O)[C@H]4O[C@@H]4O[C@H](CO)[C@@H](O)[C@H](O)[C@H]4O)C(C)(C)C3CC[C@]12C (stereo partly drawn) | 94.1% [at 9.25 µM] (inactive) | –
O=C(c1ccc2nccnc2c1)N1CCCCC1 | 11.2% (inactive) | –
